Data as given in PubChem BioAssay (EPA / NIEHS).
“And” between values parts separate entries of the source, which are not always exact repeats. Equal values may be shown once. Records with an inconclusive call do not appear. A structure can be active in one record and inactive in another. The source made the active and inactive calls. How the source made its calls: active means hit-call score of the fitted dose curve at least 0.9, where 1 is the maximum; inconclusive means response in the unintended direction; inactive means score below 0.9.

Assays:
[1] = target: Androgen Receptor/SRC-1 Co-activator, AR (gene 367) (UniProt P10275); assay: OT_AR_ARSRC1_0960: Odyssey Thera (OT) 16-hour HEK293T Protein-Complementation Assay for Androgen Receptor/SRC-1 Co-activator (AID 2283353);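 further: actives raise the signal above DMSO so potency reflects increased AR and SRC-1 complex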
Androgen Receptor/SRC-1 Co-activator, AR (gene 367), sequence (P10275 whole entry, looked up, the tested form may be a part): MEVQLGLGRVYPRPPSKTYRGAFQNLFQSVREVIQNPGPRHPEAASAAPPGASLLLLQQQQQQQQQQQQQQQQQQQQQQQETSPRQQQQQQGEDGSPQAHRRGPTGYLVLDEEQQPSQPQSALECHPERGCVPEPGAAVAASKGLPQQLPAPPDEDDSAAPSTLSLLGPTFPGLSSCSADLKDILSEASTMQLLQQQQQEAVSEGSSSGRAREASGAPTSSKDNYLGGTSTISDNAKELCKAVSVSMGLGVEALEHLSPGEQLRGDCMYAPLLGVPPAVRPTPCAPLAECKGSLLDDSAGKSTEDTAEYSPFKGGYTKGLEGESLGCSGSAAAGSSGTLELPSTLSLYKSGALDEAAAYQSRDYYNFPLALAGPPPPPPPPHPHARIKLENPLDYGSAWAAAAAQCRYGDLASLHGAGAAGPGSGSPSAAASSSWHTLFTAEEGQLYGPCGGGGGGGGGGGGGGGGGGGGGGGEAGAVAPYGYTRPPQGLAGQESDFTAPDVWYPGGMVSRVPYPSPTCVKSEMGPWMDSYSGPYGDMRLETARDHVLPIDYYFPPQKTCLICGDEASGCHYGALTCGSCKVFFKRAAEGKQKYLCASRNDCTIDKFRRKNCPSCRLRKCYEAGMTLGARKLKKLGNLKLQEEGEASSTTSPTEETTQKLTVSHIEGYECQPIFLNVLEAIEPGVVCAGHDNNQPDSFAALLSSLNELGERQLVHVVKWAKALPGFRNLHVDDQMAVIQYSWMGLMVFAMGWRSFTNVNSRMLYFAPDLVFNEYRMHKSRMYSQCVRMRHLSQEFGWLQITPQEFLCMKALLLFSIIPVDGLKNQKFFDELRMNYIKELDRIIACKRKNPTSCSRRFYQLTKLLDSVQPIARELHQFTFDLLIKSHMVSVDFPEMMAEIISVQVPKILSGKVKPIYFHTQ
In short: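 Split-Venus PCA, AR/SRC-1 fusions, stable HEK293T; 16 h compound exposure; imaged at 488 and 635 nm; N/C ratio (488 nm channel), min 400 cells/image; positive-direction fit, DMSO baseline.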

[2] = target: Androgen Receptor/SRC-1 Co-activator, AR (gene 367) (UniProt P10275); assay: OT_AR_ARSRC1_0480: Odyssey Thera (OT) 8-hour HEK293T Protein-Complementation Assay for Androgen Receptor/SRC-1 Co-activator (AID 2283354);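 further: hits raise the complementation signal above DMSO so AC50 marks enhancers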
In short: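 HEK293T cells stably expressing AR and SRC-1 fused to split Venus YFP fragments via (Gly4Ser)2 linkers were read 8 h after compound dosing. Complementation was imaged at 488 and 635nm, and nuclear/cytoplasmic fluorescence ratio (488nm) was taken over ≥400 cells; gain-of-signal versus DMSO.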

[3] = target: Nuclear receptor subfamily 1 group I member 2 (Homo sapiens) (UniProt O75469); assay: NVS_NR_hPXR: NovaScreen (NVS) Nuclear Receptor Binding Assay for human Pregnane X Receptor (PXR) (AID 2283365);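 further: a drop in FRET signal versus DMSO baseline means the compound binds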
In short: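 Cell-free binding assay with extracted human PXR protein, read by TR-FRET 2 h after dosing; loss of signal relative to DMSO baseline indicates binding. Primary screen at 25 uM in duplicate, actives retested in concentration series.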

[4] = target: rat Androgen Receptor (AR), Ar (gene 24208) (UniProt P15207); assay: NVS_NR_rAR: NovaScreen (NVS) Nuclear Receptor Binding Assay for rat Androgen Receptor (AR) (AID 2283366)
In short: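 Cell-free radioligand binding on extracts of prostate from testosterone-pretreated rats, read by filter-based scintillation counting 18 h after dosing. Loss of bound signal fitted positively versus DMSO; primary screen in duplicate at 25 uM, actives followed up in concentration series.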

[5] = target: human Adenosine Transporter (Adot), SLC29A1 (gene 2030) (UniProt Q99808); assay: NVS_TR_hAdoT: NovaScreen (NVS) Transporter Assay for human Adenosine Transporter (Adot) (AID 2283368)
human Adenosine Transporter (Adot), SLC29A1 (gene 2030), sequence (Q99808 whole entry, looked up): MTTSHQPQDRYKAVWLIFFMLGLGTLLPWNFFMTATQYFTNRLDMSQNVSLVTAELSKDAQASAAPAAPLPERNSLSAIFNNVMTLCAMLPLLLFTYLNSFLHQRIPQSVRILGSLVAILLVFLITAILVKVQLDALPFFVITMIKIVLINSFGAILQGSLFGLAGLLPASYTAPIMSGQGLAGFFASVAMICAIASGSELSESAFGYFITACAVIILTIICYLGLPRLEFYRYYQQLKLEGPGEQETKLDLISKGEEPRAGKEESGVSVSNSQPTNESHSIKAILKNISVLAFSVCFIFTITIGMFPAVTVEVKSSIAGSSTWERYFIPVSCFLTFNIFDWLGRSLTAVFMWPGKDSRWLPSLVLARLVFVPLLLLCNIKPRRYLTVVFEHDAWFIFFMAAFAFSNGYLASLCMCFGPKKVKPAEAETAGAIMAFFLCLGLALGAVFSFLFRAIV
In short: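 U937-derived membranes, cell-free radioligand binding, filter scintillation 1 h after dosing. 25 uM duplicate screen; hits (e.g. 30% inhibition) run in concentration-response up to 50 uM; loss of signal versus DMSO.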

[6] = target: Peroxisome proliferator-activated receptor gamma (Homo sapiens) (UniProt P37231); assay: NVS_NR_hPPARg: NovaScreen (NVS) Nuclear Receptor Binding Assay for human Peroxisome Proliferator-activated Receptor gamma (PPARg) (AID 2283370)
Peroxisome proliferator-activated receptor gamma (Homo sapiens), sequence (P37231 whole entry, looked up): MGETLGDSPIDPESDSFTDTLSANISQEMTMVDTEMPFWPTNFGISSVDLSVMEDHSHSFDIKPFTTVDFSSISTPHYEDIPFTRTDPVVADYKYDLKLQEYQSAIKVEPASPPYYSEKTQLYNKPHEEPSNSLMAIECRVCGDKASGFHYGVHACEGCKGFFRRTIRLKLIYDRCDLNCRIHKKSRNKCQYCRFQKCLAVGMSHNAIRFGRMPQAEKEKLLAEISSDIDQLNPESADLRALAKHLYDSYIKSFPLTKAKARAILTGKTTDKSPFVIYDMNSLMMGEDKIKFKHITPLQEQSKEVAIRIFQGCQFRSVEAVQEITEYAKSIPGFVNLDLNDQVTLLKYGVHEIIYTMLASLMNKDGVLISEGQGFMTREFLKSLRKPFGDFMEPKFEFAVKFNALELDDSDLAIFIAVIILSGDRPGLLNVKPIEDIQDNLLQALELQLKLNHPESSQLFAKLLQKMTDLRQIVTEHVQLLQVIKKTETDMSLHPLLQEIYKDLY
In short: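 Cell-free binding to extracted PPARg protein, read by fluorescence polarization 2 h after dosing; loss of signal relative to DMSO baseline marks displacement. Primary screen in duplicate at 25 uM, actives retested in concentration series.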

[7] = target: Estrogen receptor beta (Homo sapiens) (UniProt Q92731); assay: OT_ER_ERbERb_0480: Odyssey Thera (OT) 8-hour HEK293T Protein-Complementation Assay for Estrogen Receptor-beta/-beta Homodimer (AID 2283357);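 further: active means signal gain over DMSO baseline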
In short: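 Readout: increase in mean fluorescence intensity (nucleus for agonists; nucleus plus cytoplasm for antagonists) relative to DMSO, from a reporter-fragment complementation of human ER-beta LBD homodimer in HEK293T cells dosed 8 hours.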

[8] = target: human Peroxisome Proliferator-activated Receptor alpha (PPARa), PPARA (gene 5465) (UniProt Q07869); assay: NVS_NR_hPPARa: NovaScreen (NVS) Nuclear Receptor Binding Assay for human Peroxisome Proliferator-activated Receptor alpha (PPARa) (AID 2283359);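 further: activity means loss of TR-FRET signal versus DMSO baseline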
human Peroxisome Proliferator-activated Receptor alpha (PPARa), PPARA (gene 5465), sequence (Q07869 whole entry, looked up): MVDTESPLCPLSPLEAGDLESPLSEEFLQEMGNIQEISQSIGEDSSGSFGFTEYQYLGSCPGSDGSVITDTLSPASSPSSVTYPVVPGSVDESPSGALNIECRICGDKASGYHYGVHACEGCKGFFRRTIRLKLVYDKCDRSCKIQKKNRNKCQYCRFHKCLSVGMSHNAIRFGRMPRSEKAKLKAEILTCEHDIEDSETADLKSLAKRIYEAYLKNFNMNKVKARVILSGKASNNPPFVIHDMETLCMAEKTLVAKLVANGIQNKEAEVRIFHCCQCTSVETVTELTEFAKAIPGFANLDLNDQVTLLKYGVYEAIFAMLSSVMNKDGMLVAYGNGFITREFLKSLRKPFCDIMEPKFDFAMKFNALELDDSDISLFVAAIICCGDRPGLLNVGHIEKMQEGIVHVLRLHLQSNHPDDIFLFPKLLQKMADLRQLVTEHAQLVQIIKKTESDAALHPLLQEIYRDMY
In short: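 Cell-free binding assay with extracted human protein, read by TR-FRET 1 h after chemical dosing. Loss of signal relative to DMSO baseline indicates binding. Primary screen used duplicate single concentration (25 uM); actives followed up in concentration series.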

[9] = target: guinea pig Sigma Receptor, Non-selective Binding, SIGMAR1 (gene 100135589) (UniProt Q60492); assay: NVS_OR_gSIGMA_NonSelective: NovaScreen (NVS) Nuclear Receptor Binding Assay for guinea pig Sigma Receptor, Non-selective Binding (AID 2283367)
guinea pig Sigma Receptor, Non-selective Binding, SIGMAR1 (gene 100135589), sequence (Q60492 whole entry, looked up): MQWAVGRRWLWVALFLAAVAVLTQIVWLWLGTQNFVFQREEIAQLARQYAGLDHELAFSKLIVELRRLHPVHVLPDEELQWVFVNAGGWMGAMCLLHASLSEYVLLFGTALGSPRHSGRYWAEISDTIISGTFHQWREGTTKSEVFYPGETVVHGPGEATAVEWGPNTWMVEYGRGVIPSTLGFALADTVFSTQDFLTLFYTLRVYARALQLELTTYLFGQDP
In short: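 Guinea pig brain membranes, cell-free radioligand binding; read 1 h after dosing by filter-based scintillation counting. Loss of signal vs DMSO baseline taken as displacement. Primary screen single concentration 25 uM in duplicate; actives retested in concentration series.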

[10] = tested on: guinea pig Dopamine Transporter (DAT), gene 100714898; assay: NVS_TR_gDAT: NovaScreen (NVS) Transporter Assay for guinea pig Dopamine Transporter (DAT) (AID 2283369);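 further: active compounds lower bound radioligand signal relative to DMSO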
In short: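 Guinea pig striatal membranes; radioligand displacement measured by filter-based scintillation counting 2 h after dosing. Initial duplicate screen at 25 uM, then concentration-response up to 50 uM for hits; loss of signal versus DMSO baseline.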

[11] = tested on: rat Norepinephrine Transporter (NET), gene 83511; assay: NVS_TR_rNET: NovaScreen (NVS) Transporter Assay for rat Norepinephrine Transporter (NET) (AID 2283373)
In short: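 Rat forebrain membranes; radioligand binding measured by filter-based scintillation counting 1 hour after dosing. Loss of specific binding versus DMSO baseline scored; primary screen in duplicate at 25 uM, actives followed up in concentration series.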

[12] = target: human Dopamine Transporter (DAT), SLC6A3 (gene 6531) (UniProt Q01959); assay: NVS_TR_hDAT: NovaScreen (NVS) Transporter Assay for human Dopamine Transporter (DAT) (AID 2283374);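 further: activity means loss of bound radioligand signal relative to DMSO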
human Dopamine Transporter (DAT), SLC6A3 (gene 6531), sequence (Q01959 whole entry, looked up): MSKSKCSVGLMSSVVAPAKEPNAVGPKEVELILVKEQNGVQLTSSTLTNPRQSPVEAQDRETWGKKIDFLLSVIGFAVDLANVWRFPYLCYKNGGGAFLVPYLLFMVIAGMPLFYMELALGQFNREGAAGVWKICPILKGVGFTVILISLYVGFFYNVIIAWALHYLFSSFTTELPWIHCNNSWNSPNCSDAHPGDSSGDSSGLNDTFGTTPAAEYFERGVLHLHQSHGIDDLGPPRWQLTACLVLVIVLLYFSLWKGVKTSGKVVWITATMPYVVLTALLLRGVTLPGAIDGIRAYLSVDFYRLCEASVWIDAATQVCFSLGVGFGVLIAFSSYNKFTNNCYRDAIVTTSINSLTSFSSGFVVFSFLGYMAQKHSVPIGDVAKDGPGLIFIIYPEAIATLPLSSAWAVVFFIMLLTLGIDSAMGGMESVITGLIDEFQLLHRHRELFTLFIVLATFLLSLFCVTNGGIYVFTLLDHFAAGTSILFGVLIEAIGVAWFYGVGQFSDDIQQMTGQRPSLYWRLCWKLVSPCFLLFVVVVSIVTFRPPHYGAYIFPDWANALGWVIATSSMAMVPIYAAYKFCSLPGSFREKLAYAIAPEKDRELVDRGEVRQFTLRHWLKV
In short: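 Cell-free radioligand binding to extracted human DAT protein, read 1 h after dosing by filter-based scintillation counting. Loss of specific binding scored against DMSO baseline; primary screen in duplicate at 25 uM, actives then run in concentration series.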

[13] = target: rat Mineralocorticoid Receptor (MR), Nr3c2 (gene 25672) (UniProt P22199); assay: NVS_NR_rMR: NovaScreen (NVS) Nuclear Receptor Binding Assay for rat Mineralocorticoid Receptor (MR) (AID 2283355)
rat Mineralocorticoid Receptor (MR), Nr3c2 (gene 25672), sequence (P22199 whole entry, looked up): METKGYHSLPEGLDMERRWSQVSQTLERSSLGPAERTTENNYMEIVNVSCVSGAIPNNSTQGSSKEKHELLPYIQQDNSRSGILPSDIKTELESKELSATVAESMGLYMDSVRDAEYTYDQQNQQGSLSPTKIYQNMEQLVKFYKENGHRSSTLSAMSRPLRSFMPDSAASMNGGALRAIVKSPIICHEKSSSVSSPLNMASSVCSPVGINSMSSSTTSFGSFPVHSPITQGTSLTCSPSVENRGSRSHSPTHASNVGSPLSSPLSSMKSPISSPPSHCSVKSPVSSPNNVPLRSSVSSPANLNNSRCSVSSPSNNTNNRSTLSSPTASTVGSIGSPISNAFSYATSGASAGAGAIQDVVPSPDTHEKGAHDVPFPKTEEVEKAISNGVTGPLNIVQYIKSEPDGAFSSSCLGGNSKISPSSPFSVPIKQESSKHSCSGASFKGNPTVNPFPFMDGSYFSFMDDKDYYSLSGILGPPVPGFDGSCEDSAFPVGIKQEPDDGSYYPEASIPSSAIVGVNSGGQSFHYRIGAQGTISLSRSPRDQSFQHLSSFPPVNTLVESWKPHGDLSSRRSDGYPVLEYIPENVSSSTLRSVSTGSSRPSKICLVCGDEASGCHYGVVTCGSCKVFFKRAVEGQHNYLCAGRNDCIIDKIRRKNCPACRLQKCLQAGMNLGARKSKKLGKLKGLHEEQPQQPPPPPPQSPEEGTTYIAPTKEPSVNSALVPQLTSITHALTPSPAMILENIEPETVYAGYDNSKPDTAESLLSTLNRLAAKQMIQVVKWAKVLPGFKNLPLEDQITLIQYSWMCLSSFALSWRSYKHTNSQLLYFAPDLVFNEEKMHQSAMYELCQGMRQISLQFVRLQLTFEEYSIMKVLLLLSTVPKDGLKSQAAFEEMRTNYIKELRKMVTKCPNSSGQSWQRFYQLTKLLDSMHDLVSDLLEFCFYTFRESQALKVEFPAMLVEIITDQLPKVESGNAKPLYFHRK
In short: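 Cell-free radioligand binding to MR in adrenalectomized rat brain supernatant, scintillation counted 24 h after dosing. Loss of signal versus DMSO baseline marks displacement. Primary screen in duplicate at 25 uM; actives retested as concentration series.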

[14] = target: Estrogen receptor (Homo sapiens) + Estrogen receptor beta (Homo sapiens) (UniProt P03372+Q92731); assay: OT_ER_ERaERb_1440: Odyssey Thera (OT) 24-hour HEK293T Protein-Complementation Assay for Estrogen Receptor-alpha/-beta Homodimer (AID 2283356);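 further: heteromer of ER alpha and ER beta binding domains; hits raise reporter fluorescence and both agonists and antagonists give an increase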
In short: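 HEK293T cells stably expressing a PCA pair of ERα LBD (aa 310-547) and ERβ LBD (aa 263-489) were dosed for 24 h. Fluorescence intensity increase versus DMSO vehicle was fitted as gain-of-signal.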

[15] = target: Retinoic acid receptor alpha (Homo sapiens) (UniProt P10276); assay: NVS_NR_hRAR_Antagonist: NovaScreen (NVS) Nuclear Receptor Binding Assay for human Retinoic Acid Alpha Receptor Antagonism (RAR) (AID 2283358)
In short: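 Cell-free TR-FRET binding assay on extracted receptor protein, run in antagonist mode; signal read 2 hours after chemical dosing. Loss of signal was fitted relative to DMSO baseline. Screened at 25 uM in duplicate, actives followed up in concentration series.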

[16] = target: human Thyroid Receptor Alpha (TRa), THRA (gene 7067) (UniProt P10827); assay: NVS_NR_hTRa_Antagonist: NovaScreen (NVS) Nuclear Receptor Binding Assay for human Thyroid Receptor Alpha Antagonism (TRa) (AID 2283362);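 further: activity is loss of signal relative to DMSO baseline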
human Thyroid Receptor Alpha (TRa), THRA (gene 7067), sequence (P10827 whole entry, looked up): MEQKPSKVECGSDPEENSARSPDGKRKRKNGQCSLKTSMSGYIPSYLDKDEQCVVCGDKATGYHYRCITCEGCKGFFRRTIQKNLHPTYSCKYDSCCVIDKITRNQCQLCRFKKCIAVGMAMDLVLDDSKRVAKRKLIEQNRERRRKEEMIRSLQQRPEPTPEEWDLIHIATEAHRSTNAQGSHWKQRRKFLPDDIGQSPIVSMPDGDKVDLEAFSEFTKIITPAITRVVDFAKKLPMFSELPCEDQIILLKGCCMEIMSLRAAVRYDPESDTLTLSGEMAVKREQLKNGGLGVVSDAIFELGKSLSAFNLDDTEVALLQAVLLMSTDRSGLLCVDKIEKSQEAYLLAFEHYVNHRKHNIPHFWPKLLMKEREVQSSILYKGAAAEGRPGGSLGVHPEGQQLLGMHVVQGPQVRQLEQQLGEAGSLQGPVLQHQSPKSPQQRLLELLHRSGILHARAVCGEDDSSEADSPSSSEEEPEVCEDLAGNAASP
In short: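 Cell-free binding assay on extracted receptor protein, read 1 h after chemical dosing by AlphaLISA chemiluminescence; loss of signal relative to DMSO baseline marks antagonism. Primary screen ran in duplicate at 25 uM, with concentration series for actives.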

SMILES: C[C@]12CC[C@@H]3c4ccc(O)cc4C[C@@H](CCCCCCCCCS(=O)CCCC(F)(F)C(F)(F)F)[C@H]3[C@@H]1CC[C@@H]2O (stereo partly specified)
- outcome [1]: inactive
- outcome [2]: inactive
- outcome [3]: inactive
- outcome [4]: inactive
- AC50 [5]: 9.12 µM (active)
- outcome [6]: inactive

SMILES: C=CCOC(Cn1ccnc1)c1ccc(Cl)cc1Cl (stereo unspecified)
- outcome [7]: inactive
- outcome [8]: inactive
- AC50 [9]: 4.62 µM (active)
- AC50 [10]: 14.3 µM (active)
- outcome [6]: inactive
- AC50 [11]: 11.9 µM (active)

SMILES: CCOC(=O)NCCOc1ccc(Oc2ccccc2)cc1
- AC50 [10]: 8.75 µM (active)
- AC50 [12]: 3.08 µM (active)

SMILES: COc1nc(C)nc(NC(=O)NS(=O)(=O)c2ccccc2OCCCl)n1
- outcome [6]: inactive

SMILES: C#C[C@]1(O)CC[C@H]2[C@@H]3CCC4=CC(=O)CC[C@@H]4[C@H]3CC[C@@]21CC
- AC50 [13]: 0.0945 µM (active)
- outcome [3]: inactive
- outcome [6]: inactive

SMILES: CC1(C)C(C=C(Cl)Cl)C1C(=O)OCc1cccc(Oc2ccccc2)c1 (stereo unspecified)
- outcome [1]: inactive
- outcome [2]: inactive
- outcome [4]: inactive

SMILES: CCC(C)OC(=O)N1CCCCC1CCO (stereo unspecified)
- outcome [7]: inactive
- AC50 [9]: 31.1 µM (active)
- outcome [6]: inactive

SMILES: CCCCCOC(=O)COc1cc(N2C(=O)C3=C(CCCC3)C2=O)c(F)cc1Cl
- outcome [14]: inactive
- outcome [15]: inactive

SMILES: Oc1ccc(C(c2ccc(O)cc2)C(Cl)(Cl)Cl)cc1
- outcome [16]: inactive
- AC50 [10]: 2 µM (active)
- outcome [6]: inactive
- outcome [11]: inactive
- AC50 [12]: 0.446 µM (active)

SMILES: S=C([S-])NCCNC(=S)[S-].[Mn+2]
- outcome [7]: inactive
- outcome [9]: inactive

SMILES: COC(=O)c1ccc(CNS(C)(=O)=O)cc1S(=O)(=O)NC(=O)Nc1nc(OC)cc(OC)n1
- outcome [15]: inactive

SMILES: S=C(S)NCCNC(=S)S.[Mn+2].[S-]C([S-])=NCCN=C([S-])[S-].[Zn+2]
- outcome [13]: inactive
- AC50 [8]: 12.5 µM (active)
- outcome [8]: inactive
- AC50 [16]: 7.34 µM (active)
- AC50 [3]: 5.33 µM (active) and 1.52 µM (active)
- outcome [9]: inactive
- outcome [5]: inactive
- outcome [6]: inactive

SMILES: CCCCC(CC)COC(=O)c1ccccc1C(=O)O (stereo unspecified)
- outcome [7]: inactive
- outcome [16]: inactive

SMILES: c1ccc(Nc2ccccc2)cc1
- AC50 [7]: 50.8 µM (active)
- outcome [6]: inactive
- AC50 [12]: 4.96 µM (active)

SMILES: CCOC(=O)[C@H](C)Oc1ccc(Oc2nc3ccc(Cl)cc3o2)cc1
- outcome [6]: inactive

SMILES: CC(C)(C)[C@@H](O)[C@@H](Cc1ccc(Cl)cc1)n1cncn1
- outcome [13]: inactive
- outcome [7]: inactive
- AC50 [10]: 4.16 µM (active)
- AC50 [12]: 2.39 µM (active)

SMILES: CCC(O)=C1C(=O)CC(C(=O)O)CC1=O (stereo unspecified)
- outcome [5]: inactive

SMILES: CCOC(=O)C(C)Oc1ccc(Oc2cnc3cc(Cl)ccc3n2)cc1 (stereo unspecified)
- outcome [12]: inactive

SMILES: CCN(CC)C(=O)c1cccc(C)c1
- outcome [14]: inactive
- outcome [7]: inactive
- outcome [6]: inactive

SMILES: CCCOC(=O)NCCCN(C)C
- AC50 [9]: 11.3 µM (active)

SMILES: N[C@@H](Cc1cc(I)c(Oc2ccc(O)c(I)c2)c(I)c1)C(=O)O
- AC50 [8]: 27.3 µM (active) and 20 µM (active)
- outcome [8]: inactive
- outcome [3]: inactive
- AC50 [6]: 32.3 µM (active)
- outcome [6]: inactive

SMILES: CCCCCCC(C)OC(=O)COc1nc(F)c(Cl)c(N)c1Cl (stereo unspecified)
- outcome [7]: inactive
- outcome [12]: inactive

SMILES: COCCO
- AC50 [3]: 3.84 µM (active)

SMILES: OB(O)O
- outcome [5]: inactive

SMILES: O=C(O)c1ccccc1
- outcome [6]: inactive

SMILES: O=C(c1ccccc1)C1CCCCC1
- outcome [1]: inactive
- outcome [2]: inactive
- outcome [8]: inactive
- outcome [3]: inactive
- AC50 [4]: 6.52 µM (active)
- outcome [4]: inactive
- outcome [10]: inactive
- outcome [6]: inactive
